Reference: PubChem BioAssay (NCATS)
Records with an inconclusive call do not appear. The source made the active and inactive calls. The call rests on the fitted dose curve; in most records, active means well fitted curve in the direction sought with a large enough effect; inconclusive means small, poorly fitted or top-dose-only effect, or another doubt; inactive means no such curve, though single readings can be large; an effect the other way counts as inactive or inconclusive.

Key:
[1] = molecular target: Cellular tumor antigen p53 (Homo sapiens) (UniProt P04637); assay: Primary qHTS for small molecule compounds that upregulate eGFP-tagged delta133p53alpha (in N-terminal) cells. (AID 2060322); details: NCI-H358 eGFP-delta133p53alpha fluorescence, 24 h; activation: hits give high values;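 further: series mostly up to about 56 µM; 0% = DMSO vehicle and 100% = reference activator; nearly all actives have a fitted effect of over 75% in size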
Sequence of Cellular tumor antigen p53 (Homo sapiens) (P04637 whole entry, looked up): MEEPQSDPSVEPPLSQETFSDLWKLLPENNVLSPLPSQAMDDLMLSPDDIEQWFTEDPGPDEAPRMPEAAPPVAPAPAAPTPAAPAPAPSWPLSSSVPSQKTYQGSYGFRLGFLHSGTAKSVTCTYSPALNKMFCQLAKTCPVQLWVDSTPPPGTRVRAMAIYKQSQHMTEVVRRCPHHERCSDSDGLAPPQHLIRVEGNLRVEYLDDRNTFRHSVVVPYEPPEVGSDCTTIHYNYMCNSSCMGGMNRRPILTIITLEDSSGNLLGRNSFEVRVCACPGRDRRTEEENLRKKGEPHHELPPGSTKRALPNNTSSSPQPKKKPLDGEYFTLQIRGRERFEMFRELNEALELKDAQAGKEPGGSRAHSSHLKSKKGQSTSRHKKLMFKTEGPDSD
Procedure, shortened: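 NCI-H358 cells pre-induced 24 h with 10 ng/ml doxycycline to express N-terminal eGFP-delta133p53alpha, then dosed 24 h at 37C without doxycycline; fixed, Hoechst-stained, GFP intensity by laser scanning cytometry, normalized to DMSO (0%) and 57.5 uM 5-azacytidine (100%).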

[2] = molecular target: Aldehyde dehydrogenase, mitochondrial (Homo sapiens) (UniProt P05091); assay: qHTS for Inhibitors of the Aldehyde Dehydrogenase Family (ALDH2) Primary screen (AID 2061308);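 further: plate controls were vehicle for no effect and reference inhibitor for full effect; nearly all actives have a fitted effect of over 55% in size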
[3] = molecular target: Retinaldehyde dehydrogenase 3 (Homo sapiens) (UniProt P47895); assay: qHTS for Inhibitors of the Aldehyde Dehydrogenase Family (ALDH1A3) Primary screen (AID 2061315);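 further: plate controls were DMSO vehicle for no effect and reference inhibitor for full effect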

C=C[C@](C)(CC/C=C(\C)C(=O)O)O[C@@H]1OC[C@H](O)[C@H](O)[C@H]1O
inactive: activation [1] 7.14% | Potency [2] | Potency [3]

CC(=O)OCCC(C)CCC1C(C)(O)CCC2C(C)(C)CCCC21C (stereo unspecified)
inactive: activation [1] 6.87% | Potency [2] | Potency [3]

C/C=C(\C)C(=O)OC[C@H]1O[C@H](O[C@H]2O[C@H](CO)[C@@H](O)[C@H](O)[C@H]2O[C@@H]2O[C@H](CO)[C@@H](O)[C@H](O)[C@H]2O)[C@H](O[C@@H]2O[C@H](CO)[C@@H](O)[C@H](O)[C@H]2O)[C@@H](O)[C@@H]1O
inactive: activation [1] -3.82% | Potency [2] | Potency [3]

C[C@H]1CC[C@@H]2N(C1)C[C@@H]1[C@H]([C@@H](O)[C@H](O)[C@]3(O)[C@H]1C[C@@]14OC5(O)[C@@H](C[C@@H](O)[C@@H]31)[C@]4(C)CC[C@@H]5O)[C@]2(C)O
inactive: activation [1] 0% | Potency [2] | Potency [3]

C[C@@H]1O[C@@H](OC[C@H]2O[C@@H](OCCc3ccccc3)[C@H](O)[C@@H](O)[C@@H]2O)[C@H](O)[C@H](O)[C@H]1O
inactive: activation [1] -8.4% | Potency [2] | Potency [3]

O=C(NCc1ccccc1-c1ccccc1C(=O)NCCc1ccccn1)OCc1ccccc1
inactive: activation [1] 1% | Potency [2] | Potency [3]

Nc1ncnc2c1ncn2[C@H]1O[C@@H](C(=O)N2CCN(CC(=O)Nc3cccc4c3CNC4=O)CC2)[C@H](O)[C@@H]1O
inactive: activation [1] -24.3% | Potency [2] | Potency [3]

C=CC(C)(O)CC/C=C(\C)COC1O[C@H](CO)[C@@H](O)[C@H](O)[C@H]1O (stereo partly specified)
inactive: activation [1] -14.5% | Potency [2] | Potency [3]

Cc1cc(CS(=O)(=O)c2ccccc2)cc(OCc2ccc(CN3CCCC3CO)cc2)c1 (stereo unspecified)
inactive: activation [1] 8.93% | Potency [2] | Potency [3]

Cc1cc2c(cc1N1C(=O)c3cccc4c(CCCO)ccc(c34)C1=O)n(C)c(=O)n2C
inactive: activation [1] 5% | Potency [2] | Potency [3]

C/C(=C\CCC(C)(C)O)CCO[C@@H]1O[C@H](CO[C@@H]2O[C@@H](C)[C@H](O)[C@@H](O)[C@H]2O)[C@@H](O)[C@H](O)[C@H]1O
inactive: activation [1] 0% | Potency [2] | Potency [3]

O=C(OCC1OC(Oc2ccc(O)cc2COC(=O)C2(O)C(O)CCC(=O)C2OC(=O)C2C=CCC2)C(OC(=O)C2C=CCC2)C(O)C1O)C1C=CCC1 (stereo unspecified)
inactive: activation [1] -3.05% | Potency [2] | Potency [3]

CC1=CC(=O)CC(C)(C)[C@H]1/C=C/C(CO)O[C@@H]1O[C@H](CO)[C@@H](O)[C@H](O)[C@H]1O (stereo partly specified)
inactive: activation [1] 9.16% | Potency [2] | Potency [3]

Cc1c(N2C(=O)c3ccc(C(=O)O)cc3C2=O)c(=O)n(-c2ccccc2)n1C
inactive: activation [1] -5% | Potency [2] | Potency [3]

CC(=O)OC1CC2(C)C3=CCC4(C)C5C(O)C(O)C(C(C)C)C5(C)CCC4(C)C3CCC2C(C)(C)C1OC1OC(CO)C(O)C(O)C1O (stereo unspecified)
inactive: activation [1] -1.53% | Potency [2] | Potency [3]

C[C@@H]1O[C@@H](O[C@H]2[C@@H]3C=CO[C@@H](O[C@@H]4O[C@H](CO)[C@@H](O)[C@H](O)[C@H]4O)[C@@H]3[C@@]3(CO)O[C@@H]23)[C@H](OC(=O)/C=C/c2ccc(O)cc2)[C@H](O)[C@H]1O
inactive: activation [1] 6.87% | Potency [2] | Potency [3]

CC1(C)CC[C@]2(C(=O)O)[C@H](O)C[C@]3(C)C(=CCC4[C@@]5(C)CC[C@H](O[C@@H]6OC[C@@H](O)[C@H](O)[C@H]6O)[C@@](C)(C(=O)O)C5CC[C@]43C)[C@@H]2C1 (stereo partly specified)
inactive: activation [1] 6.11% | Potency [2] | Potency [3]

COc1cc(C(C)=O)ccc1O[C@@H]1O[C@H](CO[C@@H]2O[C@@H](C)[C@H](O)[C@@H](O)[C@H]2O)[C@@H](O)[C@H](O)[C@H]1O
inactive: activation [1] -13% | Potency [2] | Potency [3]

O=C(C[C@@H]1C(C(=O)O)=CO[C@@H](O[C@@H]2O[C@H](CO)[C@@H](O)[C@H](O)[C@H]2O)/C1=C\CO)OCCc1ccc(O)cc1
inactive: activation [1] 1.53% | Potency [2] | Potency [3]

C/C(=C\CCC(C)CCO)C(=O)OC1(C)CCC2C(C(=O)O)=COC(OC3OC(CO)C(O)C(O)C3O)C21 (stereo unspecified)
inactive: activation [1] 4.58% | Potency [2] | Potency [3]

C/C1=C\CC[C@]2(C)O[C@H]2C(=O)c2c(C)coc2C1
inactive: activation [1] 20.5% | Potency [2] | Potency [3]

COc1ccc(/C=C/C(=O)O[C@@H]2[C@@H](O)[C@@H](O)[C@H](O[C@H]3[C@@H]4C=CO[C@@H](O[C@@H]5O[C@H](CO)[C@@H](O)[C@H](O)[C@H]5O)[C@@H]4[C@@]4(CO)O[C@@H]34)O[C@H]2C)cc1
inactive: activation [1] -16% | Potency [2] | Potency [3]
